# Shown are actives, neighbours in structure and some others; about 19% of the full set was active somewhere.
# ELG1 repair inh: qHTS screen for small molecules that inhibit ELG1-dependent DNA repair in human embryonic kidney (HEK293T) cells expressing luciferase-tagged ELG1 | HEK293T ELG1-luciferase reporter, luminescence, 16 h; DNA damage induced by 5-fluorouridine | Potency, µM (doses to about 46.1 µM), for the others: at the highest dose activity change, negative = inhibition, hits mostly inhibitors | hit rate 2.3% among 330,000; note: potency is the fitted concentration of half-maximal effect; nearly all actives have a fitted effect of over 55% in size
#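 Cells (2,000 per well) received 5-fluorouridine plus test compound or DMSO and were incubated 16 hr at 37 °C, 5% CO2. Luciferase activity was read by luminescence 30 min after ONE-Glo addition; signal suppression marked inhibition of damage-induced ELG1 function.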
# HT1080 IDH1KD tx: qHTS for induction of synthetic lethality in tumor cells producing 2HG: qHTS for the HT-1080-IDH1KD cell line. HT-1080 IDH1 knockdown viability, ATP luminescence, 48 h. Potency, µM (top dose mostly 46.1 µM), for inactives: top-dose activity, negative = toxicity, usual class: cytotoxic. hit rate 2% among 360,000;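 note: potency is the fitted concentration of half-maximal effect; 0% = DMSO wells and -100% = cell-free medium wells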
#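 HT-1080-IDH1KD cells (IDH1 knocked down), 750/well in RPMI with 5% FBS, treated with compound 48 h at 37 degrees C. Viability by CellTiter-Glo luminescence, normalised to DMSO and no-cell wells; concentration-response curves classed.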
# TDP1 cell CPT: qHTS for Inhibitors of human tyrosyl-DNA phosphodiesterase 1 (TDP1): qHTS in cells in presence of CPT; AID 686979, 2013; hit rate 12% among 420,000; Potency, µM (top dose mostly 46.2 µM), for inactives: at the highest dose activity change, negative = growth inhibition, usual class: inhibitors; chicken DT40 Tdp1-/-;hTDP1 cells + 20 nM CPT, ATP luminescence, 48 h; note: potency is the fitted concentration of half-maximal effect; nearly all actives have a fitted effect of over 55% in size
#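 Cell growth measured by CellTiter-Glo luminescence after a minimum 48 h, 37 C compound exposure with 20 nM CPT in Tdp1-knockout DT40 cells stably expressing hTDP1, seeded 400/well; qHTS titration format.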
# DT40 TDP1 no CPT: qHTS for Inhibitors of human tyrosyl-DNA phosphodiesterase 1 (TDP1): qHTS in cells in absence of CPT; DT40 Tdp1-/- hTDP1 cells, no CPT, ATP luminescence, 48 h; Potency, µM (highest dose often 46.2 µM), for inactives: top-dose activity change, negative = growth inhibition, hits mostly inhibitors; hit rate 15% among 420,000; note: potency is the fitted concentration of half-maximal effect; nearly all actives have a fitted effect of over 55% in size
#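 Camptothecin absent (DMSO only). Human TDP1-complemented DT40 knockout cells, 400 cells/well, 37 °C for minimum 48 hr; ATP measured via CellTiter-Glo, 30 min dark incubation, luminescence.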
# IL1B secr inh: qHTS for Inhibitors of Inflammasome Signaling: IL-1-beta AlphaLISA Primary Screen | AID 743279, 2014 | hit rate 4.7% among 360,000 | THP-1 LPS/ATP IL-1B secretion, AlphaLISA, 16 h; active compounds read low | activity change, % at 57.5 µM; in the data active = activity change below about -50%; inconclusive = mostly about -30% to -49%
#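 Secreted IL-1B measured by AlphaLISA bead assay after 16 h compound exposure of THP-1 cells; compounds (final up to 57.5 uM) added 1 h before LPS (250 ng/mL) and ATP (1.25 mM) stimulation; lower signal means less secretion.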
# HT1080-NT tox: qHTS for induction of synthetic lethality in tumor cells producing 2HG: qHTS for the HT-1080-NT fibrosarcoma cell line; HT-1080-NT fibrosarcoma viability, CellTiter-Glo ATP luminescence, 48 h; Potency, µM (top dose mostly 46.1 µM), for inactives: at the top dose activity, negative = less viability, most hits filed as cytotoxic; hit rate 1.6% among 360,000;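 note: NT is the 2HG producing partner of a matched IDH1 knockdown line; potency is the fitted concentration of half-maximal effect; 0% = DMSO-treated cells and -100% = media-only wells without cells; nearly all actives have a fitted effect of over 55% in size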
#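 750 cells/well, RPMI + 5% FBS; 2 h settle, compound pin-transfer, 48 h at 37 degrees C. CellTiter-Glo 10 min RT, luminescence. Normalized to DMSO and media-only wells.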
# * = called active by the depositor; i = inactive; u = inconclusive; x = not tested or not shown; [ ] = remark or other dose. Unless noted, calls come from the whole dose curve; as a rule, active = well fitted curve in the direction sought with a large enough effect; inconclusive = small, poorly fitted or top-dose-only effect, or another doubt; inactive = no such curve, though single readings can be large; an effect the other way counts as inactive or inconclusive. Unless noted, % is set by controls: 0 for no effect and ±100 for the full control effect.
SMILES,ELG1 repair inh,HT1080 IDH1KD tx,TDP1 cell CPT,DT40 TDP1 no CPT,IL1B secr inh,HT1080-NT tox
Cc1ccccc1CN1C[C@@H]2C[C@@H](c3cnc(N4CCOCC4)s3)N3CCC[C@@]23C1=O,-9.5%,6.4%,-2.1%,-2.1%,10.9,-1.7%
COc1ccccc1/C=C/c1nc(S(=O)(=O)c2ccccc2)c(NCCN(C)C)o1,-4.0%,-5.5%,u,20.6µM*,-27.2,-20.0%
COc1ccccc1N1CCN(C(=O)/C=C/c2ccc3c(c2)OCO3)CC1,-3.1%,5.3%,20.6µM*,20.6µM*,13.1,9.6%
O=C(CSc1ncc(CO)n1Cc1ccccc1)Nc1nc2ccccc2s1,x,x,20.6µM*,16.4µM*,x,x
O=C(COc1ccc(F)cc1Cl)Nc1ccc(S(=O)(=O)Nc2nccs2)cc1,u,5.7%,10.7%,13.2%,-10.3,6.1%
CN1C(=O)[C@H]2[C@@H](/C=C/c3ccccc3)N3C(=O)CN(Cc4ccc(-c5ccccc5)cc4)C(=O)[C@@]3(Cc3ccccc3)[C@H]2C1=O,10.7%,-6.5%,u,u,u,-1.5%
CCCCn1c(N)c(N(CC)C(=O)CCNC(=O)NC23CC4CC(CC(C4)C2)C3)c(=O)[nH]c1=O,-3.7%,-2.5%,18.3%,0.6%,-11.9,-7.3%
NC(COCc1ccccc1)c1csc(Nc2ccc(C(=O)c3ccccc3)cc2)n1 (stereo not given),x,u,14.6µM*,u,-66.0*,18.4µM*
CCCCN(CC)CCCNC(=O)c1nn(-c2ccc(OC)cc2)c(=O)c2c1c1ccccc1n2C,x,x,-9.4%,-8.2%,x,x
O=C(c1ccc(Cl)cc1)c1oc2ccccc2c1CS(=O)(=O)c1ccccc1,u,1.7%,u,u,0.0,13.9%
CCCc1c(C)c2cccc(C)c2[nH]c1=O,10.2%,10.9%,u,u,-17.4,1.8%
O=C1NCCCc2c1oc1cc(Br)c(O)c(Br)c21,u,-24.8%,16.4µM*,u,u,-18.4%
COc1ccccc1C(=O)NCC(=O)NC1CCCc2ccccc21 (stereo not given),-8.9%,-0.9%,u,u,29.5,-1.8%
COc1cccc(S(=O)(=O)N(C)C[C@@H]2Oc3ncc(C#CCN(C)C)cc3C(=O)N([C@H](C)CO)C[C@H]2C)c1,x,3.9%,-20.7%,u,-16.4,5.3%
Cc1ccc(S(=O)(=O)N2C[C@@H](C)[C@]3(C2)[C@H](O)[C@H](OC(=O)NCc2ccccc2F)C[C@H]2C(=O)N(c4ccccc4)C(=O)[C@H]23)cc1,x,-11.7%,u,u,0.0,-8.5%
CCOC(=O)N1CCN(C(=O)/C(=C/c2cccs2)NC(=O)c2cccs2)CC1,-11.5%,17.1%,6.3%,-19.4%,19.8,-9.1%
CN(C1=NS(=O)(=O)N=C(N(C)c2ccccc2)O1)c1ccccc1,x,u,u,u,-102.4*,u
CCc1ccccc1CC1CN(Cc2ccccc2)Cc2ccccc2N1c1ccc(OC)cc1 (stereo not given),x,1.7%,u,11.6µM*,-12.0,5.1%
CO[C@H]1[C@H](NC(=O)c2ccsc2)c2ccccc2C12CCN(Cc1cc3ccccc3o1)CC2,x,x,-11.4%[9.04 µM],u,x,x
CCN(CC(=O)Nc1ccccc1OC)C(=O)CN1C(=O)NC(C)(c2ccc3ccccc3c2)C1=O (stereo not given),x,5.1%,-13.4%,u,-0.3,-2.9%
CC(C)(C)OC(=O)N1CCC(c2c(C(=O)NCc3ccccc3)cnn2-c2cccc(F)c2)CC1,x,x,u,18.4µM*,x,x
Cc1ccn2c(NC3CCCC3)c(-c3ccncc3)nc2c1,-6.2%,6.2%,u,u,-11.4,9.0%
CC(C)N(Cc1nccn1C)C(=O)c1cc(COc2ccc(-n3cncn3)cc2)on1,x,-0.2%,-23.7%,u,0.0,-2.5%
COc1ccc(-c2c3c(=O)n(C)c(=O)n(C)c3c3n2-c2ccccc2NC3c2ccc(O)cc2O)cc1 (stereo not given),x,x,16.4µM*,16.4µM*,x,x
O=C(Nc1cccnc1)c1ccc(COc2ccccc2Br)o1,u,10µM*,u,u,-11.7,4.47µM*
SMILES,ELG1 repair inh,HT1080 IDH1KD tx,TDP1 cell CPT,DT40 TDP1 no CPT,IL1B secr inh,HT1080-NT tox
COc1ccc(-c2csc(N(CC3CCCO3)C(=O)c3ccccc3)n2)cc1 (stereo not given),8.2µM*,-22.0%,u,u,25.8,-22.9%
OC(CNCCc1ccc(C(F)(F)F)cc1)COc1cccc2ccccc12 (stereo not given),0.1%,-11.5%,u,u,-62.6*,-26.8%
O=C(CCN1C(=O)/C(=C/c2ccc(Cl)cc2)SC1=S)Nc1cccnc1,6.6%,17.6%,29.1µM*,u,5.9,12.4%
COc1ccc([C@H]2/C=C\CN(C(=O)c3ccccc3)[C@@H](C)C(=O)N2Cc2ccc(F)cc2)cc1,x,-17.9%,u,23.1µM*,0.5,-6.9%
Nc1ccc(C(=O)n2c3ccccc3c3ccccc32)cc1,5.8%,0.92µM*,1.84µM*,2.31µM*,16.8,u
CCCCN(C)CCNC(=O)CCn1nc(-c2ccc(C)cc2)ccc1=O,-4.9%,-0.2%,20.6µM*,-8.7%,-13.0,0.0%
CCCNC(=O)c1cc(C2CCCCN2C(=O)c2ccccc2)on1 (stereo not given),x,11.6%,-23.7%,-24.2%,36.1,u
N#C/C(=C\c1ccc([N+](=O)[O-])cc1)c1ccccn1,u,-5.8%,u,23.1µM*,-73.1*,-0.4%
COc1ccc(NC(=O)CSC2=Nc3ccccc3C3=NC(CC(=O)NCCc4ccccc4)C(=O)N23)cc1 (stereo not given),x,x,-16.9%,-13.9%,x,x
N#C/C(=N\Nc1ccc(S(=O)(=O)N2CCc3ccccc32)cc1)C(N)=S,6.51µM*,9.2µM*,-18.4%,11.6µM*,-0.4,10.3µM*
COc1ccc(C(=O)NC(=S)NCc2ccco2)cc1Br,-8.2%,-25.2%,u,u,i,-15.0%
CC(c1nnc(SCC(=O)c2c(N)n(C3CC3)c(=O)[nH]c2=O)n1-c1ccc(F)cc1)N(C)C (stereo not given),-2.6%,2.2%,4.1%,2.91µM*,-3.6,-1.3%
CC(=O)N[C@@H](CCC(N)=O)C(=O)O,x,x,3.7%,-19.7%,x,x
CC1C(=O)CC(c2ccc([N+](=O)[O-])cc2)NC1c1ccc([N+](=O)[O-])cc1 (stereo not given),u,u,u,u,-19.3,u

# From PubChem BioAssay
